Composite z-score and z-score data for 5 molecules are collected here from PubChem BioAssay.

The nature of assay [1]: anti-His antibody binders, primary screen, artefact control for SMM control protein annotation, biochemical, small-molecule microarray, 635 nm fluorescence (AID 1128).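 Further: score merges feature fluorescence with signal-to-noise for each printed compound spot.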 The settings on record: anti-His Alexa647 antibody binding, higher = more signal.
For assay [2], the system named is Human papillomavirus type 1a E7 protein (residues 1-88). The assay is described as follows: HPV1a E7 small-molecule binders, primary screen, biochemical, small-molecule microarray, residues 1-88, 635 nm (AID 1129). The settings on record: small-molecule microarray binding, fluorescence 635 nm; higher = more signal.
For assay [3], the target named is Focal adhesion kinase 1 (Homo sapiens) (UniProt Q05397). Nature of the assay: small-molecule microarray binders of FAK, primary screen, biochemical, 635/667 nm fluorescence, BSA, DTT (AID 1130).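 Further: composite of spot emission at 667 nm and signal to noise over triplicate slides.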 The following applies: PTK2 binding, 635 nm fluorescence, higher = more signal.
Focal adhesion kinase 1 (Homo sapiens), sequence (Q05397 whole entry, looked up): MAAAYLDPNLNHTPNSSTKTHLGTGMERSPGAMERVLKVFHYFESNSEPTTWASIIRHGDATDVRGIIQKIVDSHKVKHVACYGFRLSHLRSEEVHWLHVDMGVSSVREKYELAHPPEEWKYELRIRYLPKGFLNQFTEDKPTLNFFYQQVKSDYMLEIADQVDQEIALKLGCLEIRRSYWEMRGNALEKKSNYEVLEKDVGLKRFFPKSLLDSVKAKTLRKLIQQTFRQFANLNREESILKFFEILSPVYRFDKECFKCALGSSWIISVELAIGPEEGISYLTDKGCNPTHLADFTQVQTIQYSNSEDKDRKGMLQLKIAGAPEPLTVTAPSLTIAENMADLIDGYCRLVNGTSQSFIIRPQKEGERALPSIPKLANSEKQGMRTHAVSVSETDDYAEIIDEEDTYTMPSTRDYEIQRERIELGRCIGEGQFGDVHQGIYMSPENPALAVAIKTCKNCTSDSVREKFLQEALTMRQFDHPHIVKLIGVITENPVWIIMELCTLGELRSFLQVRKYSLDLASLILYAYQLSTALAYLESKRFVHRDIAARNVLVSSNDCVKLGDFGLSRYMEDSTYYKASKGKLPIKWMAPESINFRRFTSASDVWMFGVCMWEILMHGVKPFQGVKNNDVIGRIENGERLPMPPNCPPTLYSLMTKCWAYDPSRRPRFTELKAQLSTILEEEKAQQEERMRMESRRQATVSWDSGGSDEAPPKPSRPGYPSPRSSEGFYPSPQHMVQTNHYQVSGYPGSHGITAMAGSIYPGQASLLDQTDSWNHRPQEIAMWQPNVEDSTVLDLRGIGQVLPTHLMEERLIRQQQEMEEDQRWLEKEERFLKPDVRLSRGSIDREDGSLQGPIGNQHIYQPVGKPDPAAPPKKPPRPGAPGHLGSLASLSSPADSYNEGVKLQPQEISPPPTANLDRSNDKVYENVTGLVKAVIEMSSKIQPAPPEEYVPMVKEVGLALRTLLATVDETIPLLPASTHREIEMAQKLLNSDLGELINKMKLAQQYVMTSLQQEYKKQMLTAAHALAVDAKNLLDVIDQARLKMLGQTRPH
The test system of assay [4] is Fibrinogen (Alexa647-labelled). Nature of the assay: fibrinogen binders on compound microarrays, profiling panel, artefact control for SMM control-protein annotation, biochemical, small-molecule microarray, 635/667 nm fluorescence (AID 1131).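 Further: z-score merges 667 nm fluorescence with per-spot signal-to-noise over triplicate slides.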 The settings on record: fibrinogen-A647 binding fluorescence, higher = more signal.
Assay [5] deals with Follistatin (Homo sapiens) (UniProt P19883). Nature of the assay: follistatin binders on small-molecule microarrays, primary screen, biochemical, small-molecule microarray, 635/667 nm fluorescence (AID 1132). The settings on record: FST binding, 635 nm fluorescence, higher = more signal.
Follistatin (Homo sapiens), sequence (P19883 whole entry, looked up): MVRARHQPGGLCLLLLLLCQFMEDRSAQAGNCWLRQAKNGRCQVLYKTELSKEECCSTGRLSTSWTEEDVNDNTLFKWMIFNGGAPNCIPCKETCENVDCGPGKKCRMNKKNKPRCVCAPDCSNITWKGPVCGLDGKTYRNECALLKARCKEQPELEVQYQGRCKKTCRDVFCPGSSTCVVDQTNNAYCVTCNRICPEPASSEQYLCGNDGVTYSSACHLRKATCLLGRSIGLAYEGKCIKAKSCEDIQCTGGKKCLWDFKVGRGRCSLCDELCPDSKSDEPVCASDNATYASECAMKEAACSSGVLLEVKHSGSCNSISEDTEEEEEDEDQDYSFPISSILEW
Assay [6] addresses Fibroblast growth factor 2 (Homo sapiens) (UniProt P09038). Nature of the assay: FGF2 binders on small-molecule microarrays, primary screen, biochemical, small-molecule microarray, 635/667 nm fluorescence (AID 1133). The following applies: small-molecule microarray binding, FGF2, fluorescence 635/667; higher = more signal.
Assay [7] in a line: mitochondrial membrane potential change in A549 cells, profiling panel, cell-based, JC-1 fluorescence, basal, 24 h, 100 nL (AID 1138).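 Further: A549 lung adenocarcinoma cells under basal conditions with no added stimulus; test concentration not given here.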 The settings on record: higher = more signal.
For another assay, the system named is Lefty1. The assay is described as follows: Lefty1 binders on small-molecule microarrays, primary screen, biochemical, small-molecule microarray, 635/667 nm fluorescence (AID 1139). The settings on record: small-molecule microarray binding, fluorescence 635/667; higher = more signal.
In assay [8] the test system is wheat germ agglutinin (Triticum aestivum), Alexa647-labelled. The assay is described as follows: wheat germ agglutinin binders on compound microarrays, profiling panel, artefact control for SMM control-protein annotation, biochemical, small-molecule microarray, 635/667 nm fluorescence (AID 1140).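 Further: score merges 667 nm feature emission with signal to noise over triplicate slides.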 The following applies: WGA-A647 binding, 635 nm fluorescence, higher = more signal.

In assay [9] the target is Luciferin 4-monooxygenase (Photinus pyralis) (UniProt P08659). The assay is described as follows: firefly luciferase enzyme inhibitors, primary screen, biochemical, luminescence, purified enzyme, 2006 set (AID 1141).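 Further: cell-free assay with purified firefly luciferase at 100 ng per well in PBS; test concentration not given here.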 The settings on record: SteadyGlo luminescence, 30 min, higher = more signal, called active from +8 up or from −8 down.
Luciferin 4-monooxygenase (Photinus pyralis), sequence (P08659 whole entry, looked up): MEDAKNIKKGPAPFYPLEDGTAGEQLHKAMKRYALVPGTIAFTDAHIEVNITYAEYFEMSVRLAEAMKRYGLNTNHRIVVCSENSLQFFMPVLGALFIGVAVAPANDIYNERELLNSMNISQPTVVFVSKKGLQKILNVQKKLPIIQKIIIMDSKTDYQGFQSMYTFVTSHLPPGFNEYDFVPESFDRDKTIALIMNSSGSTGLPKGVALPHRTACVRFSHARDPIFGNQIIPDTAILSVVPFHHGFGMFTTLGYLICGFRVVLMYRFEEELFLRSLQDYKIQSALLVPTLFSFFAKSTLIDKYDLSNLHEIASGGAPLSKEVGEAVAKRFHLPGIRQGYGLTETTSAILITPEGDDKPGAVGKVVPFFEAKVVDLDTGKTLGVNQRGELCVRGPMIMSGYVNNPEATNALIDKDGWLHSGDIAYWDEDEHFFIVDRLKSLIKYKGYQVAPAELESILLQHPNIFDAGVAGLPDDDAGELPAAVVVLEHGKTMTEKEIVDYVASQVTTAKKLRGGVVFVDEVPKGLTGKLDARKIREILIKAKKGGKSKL
Assay [10] concerns Wnt5a (protein binding on small-molecule microarray). Nature of the assay: Wnt5a binders on small-molecule microarray, primary screen, biophysical, 635/667 nm fluorescence (AID 1142).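 Further: fluorescence read at 667 nm with signal to noise per printed feature.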 The settings on record: 635 nm fluorescence, higher = more signal.
Assay [11] can be described thus: cell viability in Huh7 cells, primary screen, cytotoxicity control for HCV replication inhibitor project, CellTiter-Glo luminescence, basal, 48 h (AID 1143).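 Further: Huh7 hepatoma cells carrying a hepatitis C replication reporter with no stimulus; test concentration not given here.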 The settings on record: Huh7 HCV replicon, higher = more signal, called active from +8 up or from −8 down. For orientation: In ATP-based viability assays light output follows the ATP content of the culture.
Assay [12] can be described thus: P. aeruginosa biofilm formation inhibitors, primary screen, PAO1 strain, BacTiter-Glo luminescence, LB-PBS (AID 1144). The following applies: 12 h, higher = more signal.
The nature of assay [13]: CREB reporter modulators without forskolin, primary screen, cell-based, PC12, CRE-LacZ reporter, unstimulated (AID 1145). The settings on record: no forskolin, luminescence, 4.5 h, higher = more signal, called active from +8 up or from −8 down.
The nature of assay [14]: CREB reporter modulators under forskolin, primary screen, cell-based, PC12, CRE-LacZ reporter, forskolin-stimulated (AID 1146).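 Further: PC12 cells with 6xCRE LacZ reporter stimulated by forskolin 10 µM; beta-galactosidase reporter signal reflecting CREB driven transcription.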 The following applies: luminescence, 4.5 h, higher = more signal, called active from +8 up or from −8 down.
The target in assay [15] is Streptavidin (Streptomyces avidinii) (UniProt P22629). Nature of the assay: streptavidin binders on small-molecule microarray, primary screen, artefact control for SMM compound annotation, biophysical, 635/667 nm fluorescence (AID 1147).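 Further: signal reflects streptavidin binding to arrayed compounds as a control protein.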 The settings on record: streptavidin binding, higher = more signal.
Streptavidin (Streptomyces avidinii), sequence (P22629 whole entry, looked up): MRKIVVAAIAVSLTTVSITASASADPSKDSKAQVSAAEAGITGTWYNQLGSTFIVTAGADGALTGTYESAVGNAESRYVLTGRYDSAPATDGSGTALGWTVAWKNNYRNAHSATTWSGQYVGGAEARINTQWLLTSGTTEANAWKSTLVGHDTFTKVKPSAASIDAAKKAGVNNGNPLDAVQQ
The nature of assay [16]: small-molecule binders of probe aInhba, primary screen, biochemical, small-molecule microarray, 635/667 nm fluorescence (AID 1148).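 Further: score merges 667nm spot fluorescence with signal-to-noise for antibody binding to printed compounds.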 The settings on record: higher = more signal.
The target of assay [17] is Torsin-1A (Homo sapiens) (UniProt O14656). Nature of the assay: torsin A binders from cell lysate, primary screen, small-molecule microarray, wild-type, 635/667 nm (AID 1149). The following applies: COS7 hTOR1A-WT lysate, 635 nm fluorescence, higher = more signal.
Torsin-1A (Homo sapiens), sequence (O14656 whole entry, looked up): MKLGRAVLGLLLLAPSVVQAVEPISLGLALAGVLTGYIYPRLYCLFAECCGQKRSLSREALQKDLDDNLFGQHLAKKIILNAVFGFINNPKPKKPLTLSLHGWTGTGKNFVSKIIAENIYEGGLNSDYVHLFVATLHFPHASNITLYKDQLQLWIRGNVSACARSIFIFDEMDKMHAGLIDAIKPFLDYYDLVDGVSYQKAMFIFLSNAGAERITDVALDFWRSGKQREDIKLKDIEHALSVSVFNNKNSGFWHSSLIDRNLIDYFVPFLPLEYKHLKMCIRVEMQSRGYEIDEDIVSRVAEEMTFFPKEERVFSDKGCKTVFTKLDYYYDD
The target is the same in assay [18]. The assay is described as follows: small-molecule binders of mutant TOR1A in lysate, primary screen, cell lysate, small-molecule microarray, COS7 lysate, 635/667 nm fluorescence (AID 1150).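 Further: score pools 667 nm emission and signal to noise measuring lysate protein binding.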 The settings on record: COS7 hTOR1A mutant lysate, 635 nm fluorescence, higher = more signal.
Assay [19] relates to Sonic hedgehog protein (Shh). The assay is described as follows: small-molecule binders of Shh protein, primary screen, biochemical, small-molecule microarray, 635/667 nm fluorescence (AID 1151).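 Further: Shh protein binding to compounds spotted on small-molecule microarray slides; score combines spot fluorescence intensity with signal-to-noise across triplicate slides.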 The settings on record: small-molecule microarray binding, 635 nm fluorescence; higher = more signal.

Active and inactive are the calls of the source. Unless noted, how the calls were made is not given here.

Fibroblast growth factor 2 (Homo sapiens), sequence (P09038 whole entry, looked up): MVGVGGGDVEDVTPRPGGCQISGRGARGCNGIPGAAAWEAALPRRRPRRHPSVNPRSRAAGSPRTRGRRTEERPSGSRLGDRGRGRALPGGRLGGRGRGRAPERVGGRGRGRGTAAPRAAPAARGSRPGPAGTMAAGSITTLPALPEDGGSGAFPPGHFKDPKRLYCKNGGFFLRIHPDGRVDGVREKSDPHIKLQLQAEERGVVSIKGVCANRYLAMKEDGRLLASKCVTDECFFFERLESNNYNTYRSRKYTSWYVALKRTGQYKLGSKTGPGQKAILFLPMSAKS

In the case of `CC(=O)OC[C@H]1O[C@H](C#Cc2ccccc2)C=C[C@@H]1OC(C)=O`, the composite z-score in assay [1] was -0.223; in assay [2] it was 0.262; in assay [3], -0.203; in [4], 0.81; in [5], 0.272; in assay [6] it was 0.271. The composite z-score is 0.517 in the assay on Lefty1; -0.361 in assay [8]; -0.118 in assay [10]; 0.0752 in assay [15]; -0.182 in assay [16]; 0.398 in the assay with Torsin-1A (Homo sapiens) [17]. Moreover, the composite z-score with Torsin-1A (Homo sapiens) [18] was -0.0454; in [19] it was 0.337. For the same molecule, the z-score in assay [7] is 0.277; in assay [9], -2.26 (inactive); in [11] it was -2.96 (inactive); in assay [12] it was 0.908 (inactive); in assay [13], -0.256 (inactive); in assay [14], 3.76 (inactive).
As to `COc1ccc(COC(=O)NN=C2C[C@@H](O)[C@@H](O)[C@@H]3[C@@H]4C(=O)N(c5cccc(Oc6ccccc6)c5)C(=O)[C@@H]4CC[C@@H]23)cc1`, the composite z-score in [1] was 0.177; in [2] it was -0.181; in assay [3], -0.0032; in assay [4], 0.238; in assay [5], -0.823; in [6], -0.415. The composite z-score is -0.282 with Lefty1; 0.485 in assay [8]; -0.365 in [10]; 0.519 in [15]; -0.162 in [16]; 0.574 with Torsin-1A (Homo sapiens) [17]. For the same molecule, the composite z-score was -0.101 in the assay with Torsin-1A (Homo sapiens) [18] and -1.38 in assay [19]. Moreover, the z-score in assay [7] was -0.201; in assay [9] it was 0.891 (inactive); in assay [11], -0.201 (inactive); in assay [12], 0.791 (inactive); in assay [13], 2.15 (inactive); in assay [14], 0.087 (inactive).
On to `COC(=O)[C@@H]1CC[C@H](C)[C@@H](c2ccc(C)cc2)N1C(=O)c1ccc(C=NOCC[C@@H]2C=C[C@H](OC(C)=O)[C@@H](COC(C)=O)O2)cc1`, for which the composite z-score in [1] was 2.68; in [2] it was 0.895; in assay [3], -0.125; in assay [4], 0.316; in [5], 0.47; in assay [6], 0.614. Besides, the composite z-score with Lefty1 is 0.605; in assay [8] it was 0.175; in assay [10], 0.133; in assay [15], 0.342; in assay [16], -0.0477; with Torsin-1A (Homo sapiens) [17], 0.612. Also, the results for the composite z-score (in the assay with Torsin-1A (Homo sapiens) [18]; in assay [19]) were 0.481 and 0.681, respectively. Besides, the z-score in assay [7] was -0.512; in assay [9] it was 0.963 (inactive); in assay [11] it was -0.689 (inactive); in [12] it was 0.637 (inactive); in assay [13], 4.56 (inactive); in [14], -0.0189 (inactive).
Consider `O=C1[C@H]2[C@H]3[C@H](O)[C@H](O)CC(=NOCc4ccccc4)[C@H]3CC[C@H]2C(=O)N1Cc1ccc2c(c1)OCO2`, for which the composite z-score in [1] was -0.169; in [2], 0.186; in assay [3] it was -0.175; in assay [4], 0.632; in assay [5], 0.214; in assay [6] it was 0.533. For the same molecule, the composite z-score was 0.397 in the assay with Lefty1; 0.492 in assay [8]; -0.0988 in [10]; 0.484 in assay [15]; -0.15 in assay [16]; 0.0874 with Torsin-1A (Homo sapiens) [17]. For the same molecule, the figures for the composite z-score (with Torsin-1A (Homo sapiens) [18]; in [19]) were 0.172 and 0.394, respectively. Further, the z-score in [7] is -0.626; in assay [9], 1.23 (inactive); in assay [11], -1.96 (inactive); in assay [12] it was 1.66 (inactive); in assay [13] it was -0.203 (inactive); in [14] it was -0.915 (inactive).
Turning to `CO[C@@H]1COC(=O)[C@@H](C)COC(=O)[C@@H](C)NC(=O)CC=C[C@@H]1C`, the composite z-score was 0.548 in [1]; -0.727 in [2]; -0.149 in [3]; -1.27 in assay [4]; 0.679 in assay [5]; 1.7 in [6]. For the same molecule, the composite z-score in the assay on Lefty1 is 1.43; in [8] it was 0.224; in assay [10], 0.102; in assay [15], -0.457; in assay [16], -0.246; with Torsin-1A (Homo sapiens) [17], 1.65. For the same molecule, the composite z-score is 0.717 with Torsin-1A (Homo sapiens) [18] and 1.51 in [19]. For the same molecule, the z-score in [7] was -1.24; in assay [9], 0.138 (inactive); in [11], -4.69 (inactive); in assay [12], -2.01 (inactive); in assay [13] it was -0.129 (inactive); in [14], -0.694 (inactive).
